# Compound activity (PubChem BioAssay)
# AMA1-RON2 inh – qHTS for Inhibitors of AMA1-RON; Towards Development of Antimalarial Drug Lead: Primary Screen. Plasmodium falciparum AMA1 (3D7) - RON2 peptide interaction. AlphaScreen AMA1-biotinylated RON2 peptide binding. Potency, µM (doses to about 58.2 µM), inactives show at the top dose activity change, negative = inhibition, most hits filed as inhibitors. actives 0.2% (n = 360,000);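 further: 0% = vehicle wells and -100% = peptide control; nearly all actives have a fitted effect of over 45% in size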
#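 AMA1 (3D7) with his tag at 25 nM final met compounds first, then biotinylated RON2 peptide at 25 nM; detection used donor plus acceptor beads, 10 µg/mL apiece, read by AlphaScreen after 30 min at room temperature.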
# Pf growth 48h – Primary qHTS for delayed death inhibitors of the malarial parasite plastid, 48 hour incubation | P. falciparum luciferase growth in erythrocytes, 48 h | Potency, µM (top dose mostly 28.7 µM), inactives show top-dose activity change, negative = inhibition, usual class: inhibitors | AID 504832, 2011 | actives 5.9% (n = 310,000); further: on the % scale 0 is the no-effect control and ±100 the full control effect
#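 First compound was added to culture medium, then infected red cells at 0.1% parasitemia and 2% hematocrit (final). After incubation at 37 C under 5% CO2, luciferase detection reagent was dispensed and light output recorded.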
# Pf growth 96h – Primary qHTS for delayed death inhibitors of the malarial parasite plastid, 96 hour incubation; P. falciparum luciferase reporter growth, 96 h; AID 504834, 2011; actives 6.9% (n = 320,000); Potency, µM (series often up to 28.7 µM), inactives show top-dose activity change, negative = inhibition, actives largely listed as inhibitors; further: on the % scale 0 is the no-effect control and ±100 the full control effect
#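 P. falciparum expressing integrated firefly luciferase, in erythrocytes at 2% hematocrit, 0.05% parasitemia, incubated with compounds 96 h at 37 C, 5% CO2. Growth inhibition read as loss of luminescence; two-generation exposure targets delayed-death apicoplast inhibitors.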
# SARS PLpro yeast – qHTS of Yeast-based Assay for SARS-CoV PLP; S. cerevisiae expressing SARS-CoV PLpro, growth rescue; Potency, µM (highest dose often 32.9 µM), without a hit: at the top dose activity, positive = growth rescue, usual class: activators; actives 0.19% (n = 330,000); AID 485353, 2010; calls by dose curve; further: 0% is about no effect; nearly all actives have a fitted effect of over 55% in size
# An asterisk follows results filed as active; i = inactive; ? = inconclusive; nt = no result given; [ ] = remark or other dose. Hits are enriched below; roughly 9.4% of the tested compounds scored in any of these assays. Unless noted, the call rests on the fitted dose curve; in most records, active means well fitted curve in the direction sought with a large enough effect; inconclusive means small, poorly fitted or top-dose-only effect, or another doubt; inactive means no such curve, though single readings can be large; an effect the other way counts as inactive or inconclusive. Potency means the concentration at half of the fitted maximal effect.
SMILES,AMA1-RON2 inh,Pf growth 48h,Pf growth 96h,SARS PLpro yeast
COc1cc(/C=C2\S/C(=N/S(=O)(=O)Cc3ccccc3)NC2=O)c([N+](=O)[O-])cc1OC,-12%,?,8.3µM*,1%
CCOC(=O)c1c(-c2ccc(OC)cc2)csc1NC(=O)CCN1C(=O)c2ccccc2C1=O,-7%,-3%,?,2%
CCCC(=O)NC(c1ccc(C(C)C)cc1)c1ccc2cccnc2c1O (stereo not given),95%,1.5µM*,15µM*,?
COc1ccc(-c2c(C)nn3c(N4CCC5(CC4)OCCO5)cc(C)nc23)cc1OC,5%,12µM*,-1%,2%
Cc1cc(C)nc(N/N=C2/CCSc3ccc(F)cc32)n1,39%,?,10µM*,-4%
CC1CCCCN1Cc1c(O)ccc2c(=O)c(-c3ccc(Cl)cc3)coc12 (stereo not given),-5%,10µM*,45%,-2%
O=C(CC1C(=O)NCCN1Cc1cccc(C(F)(F)F)c1)NC1CCOCC1 (stereo not given),19%,1%,60%,0%
COC(=O)C1CCN(Cc2ccc(OCCCN3CCN(c4ccc([N+](=O)[O-])cc4)CC3)cc2)CC1,-8%,2.3µM*,10µM*,1%
O=C(NC1CC1)C1CCN(c2ccc(S(=O)(=O)N3CCOCC3)cc2)CC1,6%,4.1µM*,-5%,2%
Cc1nnc(-c2ccccc2)c(=O)n1/N=C/c1c(O)ccc2ccccc12,-26%,?,4.1µM*,3.2µM*
Cn1c(N2CCN(C(c3ccccc3)c3ccccc3)CC2)nc2ccccc21,-16%,?,13µM*,-9%
Cc1ccc(NC(=O)C2CCCN(S(=O)(=O)c3ccc4[nH]c(=O)ccc4c3)C2)cc1C (stereo not given),-6%,-2%,?,-7%
CCc1nc2ccc(C(=O)N(CC)CCN(C)C)cn2c1N(C)CCCc1ccccc1,-3%,nt,nt,nt
Cc1cc2cc(CN(CC3CCCO3)C(=S)Nc3ccccc3)c(=O)[nH]c2cc1C (stereo not given),-18%,12µM*,9%,0%
O=S(=O)(c1cc(O)ccc1O)c1cccc2c(S(=O)(=O)c3cc(O)ccc3O)cccc12,8.9µM*,10µM*,13µM*,-7%
CC(C)(C)C1CCC(OC(=O)C[N+]2(C)CCCCC2)CC1 (stereo not given),-6%,12µM*,-1%,0%
O=C1NC(=O)C(CCc2ccncc2)(CCc2ccncc2)C(=O)N1Cc1ccccc1,0%,?,?,0%
Cc1cc2c(s1)c1cnn(CC(=O)NCCc3ccccc3)c(=O)c1n2C,4%,-13%,nt,2%
Cc1cccc(OCC(=O)N/N=C/c2cn[nH]c2-c2ccc(Cl)c(Cl)c2)c1,-4%,?,?,-13%
O=C(Nn1cnnc1)c1ccccc1F,-8%,-14%,0%,-1%
CC(C)CNS(=O)(=O)c1ccc(CCC(=O)O)cc1,-1%,12%,18%,4%
COc1ccc(-c2cc(C(=O)N3CCN(c4ccccc4O)CC3)c3ccccc3n2)cc1OC,-2%,2.1µM*,2.6µM*,-10%
c1ccc(N2CCN(c3ccccc3)C2c2cccnc2)cc1,-7%,3.7µM*,482%,-3%
CCn1c(COc2ccccc2C)nnc1SCC(=O)O,-3%,nt,-17%,3%
O=C1NC(=S)SC1=Cc1ccccc1Cl,3%,nt,nt,nt
SMILES,AMA1-RON2 inh,Pf growth 48h,Pf growth 96h,SARS PLpro yeast
C/C(=N\NC(=O)c1cccc(O)c1)c1cccc(NC(=O)c2ccc(F)cc2)c1,64%,34%,-12%,-5%
CC(C)Cn1c(C(C)C)nc([N+](=O)[O-])c1Sc1ccc(Cl)cn1,3%,9.3µM*,9.3µM*,-11%
Cc1ccc(NS(=O)(=O)c2cccc3nsnc23)cc1C,-12%,0%,4.1µM*,-2%
COc1ccc(C2c3c(oc4ccccc4c3=O)C(=O)N2CCN2CCOCC2)cc1OC (stereo not given),1%,nt,nt,nt
CCC(C)[C@H](NC(=O)NCc1ccccc1)C(=O)O (stereo not given in full),2%,2%,17%,-4%
CCOC(=O)CN(C(=O)COc1nc(-c2ccccc2)cc(C)c1C#N)c1ccccc1C,1%,13µM*,?,-2%
CN(C(=O)c1ccc(-c2nn(C)c(=O)c3ccccc23)cc1)C1CCCCC1,-15%,12µM*,13%,-3%
Cc1cccc(NC2=C(NCCO)C(=O)c3ccccc3C2=O)c1,?,4.7µM*,-14%,-18%
O=C(Cn1ncc2c3ccccc3n(Cc3ccccc3)c2c1=O)NCCN1CCOCC1,-7%,?,36%,15%
CS(=O)(=O)N(CC(=O)NCCSCc1c(F)cccc1Cl)c1cccc([N+](=O)[O-])c1,-15%,-2%,-17%,1%
CCOC(=O)N1CCN(c2nc(-c3ccc(F)cc3)cs2)CC1,-9%,13%,92%,-8%
CCC(=O)Nc1ccc(S(=O)(=O)Nc2ncccn2)cc1,-5%,nt,9.3µM*,4%
Cc1ccc(S(=O)(=O)N(C(=O)c2ccncc2)c2ccc(OC(=O)c3ccncc3)c3ccccc23)cc1,?,10µM*,9.3µM*,-15%
COc1cc(N=c2ssnc2Cl)c(OC)cc1Cl,-20%,29%,?,-2%
COCCN(CCOC)S(=O)(=O)c1ccc(C(=O)Nc2nnc(COC)o2)cc1,-2%,19%,2%,1%
NC(=O)C1CCN(C(=O)CNC(=O)c2ccc(Br)o2)CC1,-6%,-1%,5%,-1%
CSc1ccccc1C(=O)NC1CCCN(Cc2ccccc2F)C1 (stereo not given),0%,-12%,-8%,?
Cc1cc2cc(CN(CC3CCCO3)C(=S)NCc3ccco3)c(=O)[nH]c2cc1C (stereo not given),-10%,-24%,-74%,-19%
CCCn1c(=N)n(CCOc2ccc(OC)cc2)c2ccccc21,-17%,15µM*,nt,1%
O=C(c1sc2cccc(Cl)c2c1Cl)N1CCN(CCc2ccccn2)CC1,-10%,5%,-4%,-3%
CN(C(=O)c1ccc(NC(=O)Cc2cccc(NC(=O)C3CCCN(C(=O)C4CCCC4)C3)c2)cc1)C1CC1 (stereo not given),7%,nt,nt,nt
COC(=O)c1c(NC(=O)CN2CCN(c3ccccc3OC)CC2)c2c(C)cccc2n1C,nt,nt,-18%,9%
CCCn1c(NC(=O)C2CCN(S(=O)(=O)c3cccs3)CC2)nc2ccccc21,96%,10µM*,71%,-6%
COc1cc2cc(CN(CCO)S(=O)(=O)c3ccccc3Cl)c(=O)[nH]c2cc1OC,8%,?,-4%,-1%
O=[N+]([O-])c1cc(S(=O)(=O)Nc2cccc(Cl)c2)ccc1N/N=C/c1ccc(N2CCOCC2)cc1,4%,1.9µM*,?,0%
CCOc1ccc(/C=C2\SC(=S)N(N3C(=O)C4CC4C3=O)C2=O)cc1 (stereo not given),30%,4.1µM*,-7%,2%
O=c1ccnc(Sc2ncccc2[N+](=O)[O-])[nH]1,8%,-6%,-16%,26%
CCc1nc2ccc(C(=O)NC3CCN(C)CC3)cn2c1N(C)CCC(C)C,0%,nt,nt,nt
CCN(CC)c1nc(N)c2c(N)nc3c(c2c1C#N)CC(c1ccccc1)O3 (stereo not given),59%,2.3µM*,nt,-3%
